Shown are actives, neighbours in structure and some others; about 17% of the full set was active somewhere.
ClpP mod: qHTS Assay for Activators of ClpP. ATP-dependent Clp protease proteolytic subunit (Bacillus subtilis (strain 168)), P80244. purified B. subtilis ClpP, FRET peptide cleavage, 20 min. Potency, µM (titrated, usually from 57.5 µM), for the others: top-dose activity change, negative = active. 340,000 tested, 1.9% active. AID 651965, 2013; active means well fitted falling curve with a large enough effect; inconclusive means small, poorly fitted or top-dose-only effect; inactive means no such curve, though single readings can be large or run the other way; further: the source files actives as falling curves though it sought activators and does not explain the sign; nearly all actives have a fitted effect of over 65% in size
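ClpP 10 microg/mL final, pH 8 Tris/KCl buffer with BSA, glycerol, Tween-20; compound pinned in; FRET-FV substrate; RT 20 min; Ex320/Em430; ΔFRET vs ADEP 5.8 microM, DMSO, no enzyme.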
DT40 TDP1 CPT: DT40-hTDP1 cell growth loss with CPT. chicken DT40 Tdp1-/-;hTDP1 cells + 20 nM CPT, ATP luminescence, 48 h. Potency, µM (series often up to 46.2 µM), for the others: top-dose activity change, negative = growth inhibition, most hits filed as inhibitors. 420,000 tested, 12% active; further: on the % scale 0 is the no-effect control and ±100 the full control effect; nearly all actives have a fitted effect of over 55% in size
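Chicken DT40 Tdp1-/- cells complemented with human TDP1, 400 cells/well, exposed to compounds plus 20 nM camptothecin for at least 48 h at 37 C; viability read as ATP content by CellTiter-Glo luminescence.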
TDP1 inh: TDP1 (human) enzyme inhibition. Q9NUW8. recombinant TDP1, AlphaScreen DNA substrate cleavage. Potency, µM (doses to about 130 µM), inactives show at the highest dose activity change, negative = inhibition, actives largely listed as inhibitors. 350,000 tested, 0.28% active; further: on the % scale 0 is the no-effect control and ±100 the full control effect; nearly all actives have a fitted effect of over 40% in size
Target sequence (Q9NUW8 whole entry, looked up): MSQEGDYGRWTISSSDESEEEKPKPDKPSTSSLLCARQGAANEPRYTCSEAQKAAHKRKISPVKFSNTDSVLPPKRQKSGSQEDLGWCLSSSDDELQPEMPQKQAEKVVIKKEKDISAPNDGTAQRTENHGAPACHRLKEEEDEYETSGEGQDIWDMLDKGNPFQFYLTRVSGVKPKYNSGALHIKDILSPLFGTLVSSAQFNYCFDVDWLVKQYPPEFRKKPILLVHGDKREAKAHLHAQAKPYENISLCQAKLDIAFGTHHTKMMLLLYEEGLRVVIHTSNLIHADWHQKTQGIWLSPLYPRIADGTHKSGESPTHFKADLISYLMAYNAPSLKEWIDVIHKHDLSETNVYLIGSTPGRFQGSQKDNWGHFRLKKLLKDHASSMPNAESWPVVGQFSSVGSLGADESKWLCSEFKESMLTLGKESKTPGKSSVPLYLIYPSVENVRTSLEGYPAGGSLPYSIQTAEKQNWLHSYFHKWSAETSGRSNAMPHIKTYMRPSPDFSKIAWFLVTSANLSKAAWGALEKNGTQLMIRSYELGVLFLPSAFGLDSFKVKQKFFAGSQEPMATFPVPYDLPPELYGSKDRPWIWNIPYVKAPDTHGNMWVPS
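E. coli-derived human Tdp1, 1 nM final. Cpd preinc 15 min RT; substrate 15 nM final, 5 min RT; AS bead mix 10 ug/ml final, 10 min RT. Signal loss = tyrosine-FITC cleavage. No-enzyme wells = max signal.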
TDP1 cell noCPT: qHTS for Inhibitors of human tyrosyl-DNA phosphodiesterase 1 (TDP1): qHTS in cells in absence of CPT; DT40 Tdp1-/- hTDP1 cells, no CPT, ATP luminescence, 48 h; 420,000 tested, 15% active; Potency, µM (highest dose often 46.2 µM), without a hit: top-dose activity change, negative = growth inhibition, most hits filed as inhibitors; further: on the % scale 0 is the no-effect control and ±100 the full control effect; nearly all actives have a fitted effect of over 55% in size
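No-CPT arm: Tdp1-/-;hTDP1 DT40 cells (400/well) plus compounds, incubated ≥48 hr at 37 °C. Readout CellTiter-Glo luminescence.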
Active calls of the source: *; ! = not active in a repeat; [ ] = another dose, or the depositor's remark. Unless noted, the call rests on the fitted dose curve; in most records, active means well fitted curve in the direction sought with a large enough effect; inconclusive means small, poorly fitted or top-dose-only effect, or another doubt; inactive means no such curve, though single readings can be large; an effect the other way counts as inactive or inconclusive. Potency means the concentration at half of the fitted maximal effect.

For Cc1cc(C)c2c(CC(=O)Nc3ccc(S(=O)(=O)N4CCCCC4)cc3)coc2c1 the results were ClpP mod 0%, DT40 TDP1 CPT 21µM*, TDP1 inh -2% and TDP1 cell noCPT 10µM*.
Screening C[n+]1c2n(c3ccccc31)N=C(c1ccccc1)CS2 returned ClpP mod -15%, DT40 TDP1 CPT 2.3µM*, TDP1 inh 5% and TDP1 cell noCPT 2.3µM*.
CCN1CCN(CCCNC(=O)c2cn(CCOC)c(=O)c3c2c2ccccc2n3C)CC1 was read as ClpP mod 3.2µM*, DT40 TDP1 CPT -10%, TDP1 inh 1% and TDP1 cell noCPT -12%.
`CN(C)CCCNc1c2c(nc3ccccc13)CCC2` gave ClpP mod -2%, DT40 TDP1 CPT inconclusive and TDP1 cell noCPT 15µM*.
CCN1C(=O)c2ccccc2S(=O)c2ccc(C(=O)N3CCN(c4cccc(Cl)c4)CC3)cc21 (centres undefined) was read as ClpP mod -2%, DT40 TDP1 CPT inconclusive, TDP1 inh 0% and TDP1 cell noCPT 18µM*.
For CC(C)(C)c1ccc2c(c1)OC(C(=O)N/N=C\c1ccc[nH]1)CO2 (centres undefined) the results were ClpP mod -3%, DT40 TDP1 CPT inconclusive, TDP1 inh 10% and TDP1 cell noCPT inconclusive.
`Oc1ccc(-c2cn3c(n2)SCC3)cc1O` gave ClpP mod -7%, DT40 TDP1 CPT inconclusive and TDP1 cell noCPT 23µM*.
Screening CC1(C)Cc2ccccc2-c2nc(NCCCO)[nH]c(=O)c21 returned DT40 TDP1 CPT 0%, TDP1 inh -2% and TDP1 cell noCPT -4%.
For COc1ccc(/C=C/C(=O)NC(=S)NNC(=O)c2cc(OC)c(OC)c(OC)c2)cc1 the results were ClpP mod -3%, DT40 TDP1 CPT inconclusive and TDP1 cell noCPT 9.2µM*.
Screening Cc1cc(/C=C2\SC(=S)N(C)C2=O)c(C)n1-c1ccccc1O returned ClpP mod 0%, DT40 TDP1 CPT 21µM* and TDP1 cell noCPT 8.2µM*.
Screening COc1cccc(N2CC(NS(=O)(=O)c3cccnc3)CC2=O)c1 (centres undefined) returned DT40 TDP1 CPT -15% and TDP1 cell noCPT -29%.
`C=N[C@@H](C(=O)N[C@@H]1C(=O)N2[C@@H]1SC(C)(C)[C@@H]2C(=O)O)c1ccccc1` gave DT40 TDP1 CPT -21% and TDP1 cell noCPT -11%.
For COc1ccc(NC(C)=O)cc1S(=O)(=O)Nc1ccc(OCc2ccccc2)cc1 the results were DT40 TDP1 CPT 16µM* and TDP1 cell noCPT 15µM*.
Screening COc1ccc(Cl)cc1C(=O)OCC(=O)c1c(N)n(C)c(=O)n(C)c1=O returned ClpP mod -6%, DT40 TDP1 CPT 5% and TDP1 cell noCPT 3%.
COc1cc(OC)nc(Nc2nc(C(N)COCc3ccccc3)cs2)n1 (centres undefined) was read as ClpP mod 0%, DT40 TDP1 CPT inconclusive and TDP1 cell noCPT inconclusive.
CC(C)(C)n1nnnc1CN1CCN(C(c2ccccc2)c2ccccc2)CC1 was read as ClpP mod -1%, DT40 TDP1 CPT inconclusive, TDP1 inh 0% and TDP1 cell noCPT 18µM*.
Screening CC1(C(=O)NS(=O)(=O)c2ccc(Cl)cc2)CCN1C(=O)CCc1ccccc1 (centres undefined) returned ClpP mod 1%, DT40 TDP1 CPT inconclusive and TDP1 cell noCPT -8%.
For O=C1N/C(=N\N=C\c2cccs2)SC1Cc1cccc(Cl)c1 (centres undefined) the results were ClpP mod 2%, DT40 TDP1 CPT 12µM*, TDP1 inh -5% and TDP1 cell noCPT 10µM*.
`Cc1ccc2nc(-c3ccc(N4CCOCC4)cc3)c(Nc3ccccc3C)n2c1` gave ClpP mod 4%, DT40 TDP1 CPT 16µM*, TDP1 inh 10% and TDP1 cell noCPT 18µM*.
CCc1ccc2[nH]c(=O)c(CN(Cc3ccccc3OC)C(=O)Nc3ccccc3OC)cc2c1 was read as ClpP mod -11%, DT40 TDP1 CPT 18µM*, TDP1 inh 7% and TDP1 cell noCPT 23µM*.
For COc1ccc(CNCc2cc3c(C(C)(C)C)nn(-c4ccccc4)c3[nH]c2=O)cc1 the results were ClpP mod -3%, DT40 TDP1 CPT 26µM*, TDP1 inh 8% and TDP1 cell noCPT 18µM*.
